A selection: hits, their analogues and other compounds. The true share with any hit is near 15%.
TDP1 cell noCPT = qHTS for Inhibitors of human tyrosyl-DNA phosphodiesterase 1 (TDP1): qHTS in cells in absence of CPT; DT40 Tdp1-/- hTDP1 cells, no CPT, ATP luminescence, 48 h; Potency, µM (doses to about 46.2 µM), for the others: at the highest dose activity change, negative = growth inhibition, actives largely listed as inhibitors; 420,000 tested, 15% active; AID 686978, 2013; further: nearly all actives have a fitted effect of over 55% in size
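Camptothecin absent (DMSO only). Human TDP1-complemented DT40 knockout cells, 400 cells/well, 37 °C for minimum 48 hr; ATP measured via CellTiter-Glo, 30 min dark incubation, luminescence.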
ALOX12 inh = ALOX12 (human) lipoxygenase inhibition. P18054. purified 12hLO, xylenol orange hydroperoxide absorbance. 580,000 tested, 1.1% active. AID 1671190. Potency, µM (series often up to 108 µM), for inactives: at the highest dose activity change, negative = inhibition, actives largely listed as inhibitors
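Hydroperoxide product was detected by ferrous iron/xylenol orange as the 573 to 405 nm absorbance ratio. Arachidonic acid at 40 uM (final) was turned over for 30 min at room temperature by 150 nM human 12hLO, pH 7.0 Hepes buffer, after 15 min compound preincubation.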
ELG1 repair inh = ELG1-dependent DNA repair inhibition; Potency, µM (titrated, usually from 46.1 µM), for the others: at the top dose activity change, negative = inhibition, hits mostly inhibitors; 330,000 tested, 2.3% active; HEK293T ELG1-luciferase reporter, luminescence, 16 h; DNA damage induced by 5-fluorouridine; AID 504467; further: nearly all actives have a fitted effect of over 55% in size
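Step one: seed 2,000 cells per well. Step two: pin-transfer compound or DMSO alongside 5-fluorouridine. Step three: incubate 16 hr, 37 °C, 5% CO2. Step four: add ONE-Glo, wait 30 min, read luminescence.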
DT40 TDP1 CPT = growth inhibition of DT40 Tdp1-/-;hTDP1 cells with camptothecin (screen for TDP1 inhibitors); chicken DT40 Tdp1-/-;hTDP1 cells + 20 nM CPT, ATP luminescence, 48 h; 420,000 tested, 12% active; Potency, µM (highest dose often 46.2 µM), without a hit: top-dose activity change, negative = growth inhibition, most hits filed as inhibitors; further: nearly all actives have a fitted effect of over 55% in size
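Chicken DT40 Tdp1-/- cells stably complemented with human TDP1 were seeded at 400 cells/well in medium containing 20 nM camptothecin, exposed to pin-transferred compounds, and grown at 37 °C for at least 48 hr. Viability was read as ATP luminescence.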
RORg inh = inhibitors of mouse ROR gamma transcriptional activity; Drosophila S2 Gal4-RORgamma UAS-luciferase reporter, 20 h; Potency, µM (highest dose often 53.6 µM), for inactives: top-dose activity change, negative = inhibition, most hits filed as inhibitors; 310,000 tested, 5.4% active; AID 2551; further: nearly all actives have a fitted effect of over 60% in size
Target sequence (P51450 whole entry, looked up, the tested form may be a part): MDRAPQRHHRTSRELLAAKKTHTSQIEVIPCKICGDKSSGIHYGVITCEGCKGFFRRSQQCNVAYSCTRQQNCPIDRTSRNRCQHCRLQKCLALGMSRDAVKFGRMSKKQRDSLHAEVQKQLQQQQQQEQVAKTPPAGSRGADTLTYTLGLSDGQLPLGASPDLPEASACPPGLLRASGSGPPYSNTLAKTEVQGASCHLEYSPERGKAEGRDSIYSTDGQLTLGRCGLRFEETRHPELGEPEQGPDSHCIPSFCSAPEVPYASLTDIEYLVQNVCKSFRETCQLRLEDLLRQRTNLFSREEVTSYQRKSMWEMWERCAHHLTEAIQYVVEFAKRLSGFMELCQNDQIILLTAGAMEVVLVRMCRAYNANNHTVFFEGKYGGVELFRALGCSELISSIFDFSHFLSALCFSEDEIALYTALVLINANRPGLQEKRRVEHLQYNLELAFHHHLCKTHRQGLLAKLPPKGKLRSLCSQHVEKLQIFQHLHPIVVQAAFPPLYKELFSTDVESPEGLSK
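Drosophila S2 cells stably expressing Gal4-DBD/mouse RORγ fusion under metallothionein promoter plus UAS-luciferase; compound 1 h, then 700 uM CuSO4 induction for 20 h at ambient temperature; inhibition read as reduced luminescence.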
VP16 counter = counter-screen for ROR gamma inhibitors: Gal4-VP16 reporter. Drosophila S2 Gal4-VP16 UAS-luciferase, luminescence, 20 h. Potency, µM (doses to about 53.6 µM), without a hit: top-dose activity, negative = inhibition, hits mostly inhibitors. 310,000 tested, 3.5% active;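 further: Gal4-VP16 expression switched on by copper sulfate through the metallothionein promoter; nearly all actives have a fitted effect of over 50% in size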
Active calls of the source: *; ? = inconclusive; . = not tested or not shown; ! = a repeat was not active; [ ] = dose if it differs, or a comment. The call rests on the fitted dose curve; in most records, active means well fitted curve in the direction sought with a large enough effect; inconclusive means small, poorly fitted or top-dose-only effect, or another doubt; inactive means no such curve, though single readings can be large; an effect the other way counts as inactive or inconclusive. On the % scale 0 is the no-effect control and ±100 the full control effect; potency means the concentration at half of the fitted maximal effect.

SMILES	TDP1 cell noCPT	ALOX12 inh	ELG1 repair inh	DT40 TDP1 CPT	RORg inh	VP16 counter
Cc1noc([C@@H]2CN(Cc3ccco3)C[C@H]2CO)n1	.	45.5%	.	.	.	.
COc1ccc(-c2noc(CCC(=O)N3CCN(c4ccccc4C(F)(F)F)CC3)n2)cc1	-26.6%	-17.9%	?	19.0%	.	.
O=S(=O)(Nc1cccc2cccnc12)c1ccc(F)cc1	.	19.2%	.	.	.	.
COc1ccc(C(=O)O/N=C(\N)Cc2ccc(Cl)cc2)cc1OC	20.6µM*	0.1%	?	16.4µM*	?	15.8µM*
NCC(=O)N1CCCC2(Cc3ccccc3CN2C(=O)Cc2cccc(Cl)c2)C1 (configuration not stated)	.	3.5%[6.33 µM]	.	.	.	.
CN(C)C(=O)c1cccc2c1CCN2C(=O)c1ccc(F)cc1	.	27.1%	.	.	.	.
C=C1C(=CC=C2CCCC3(C)[C@@H]([C@H](C)C=CC=CC(O)(CC)CC)CC[C@@H]23)C[C@@H](O)C[C@@H]1O (some centres not stated)	.	-43.0%[57.4 µM]	.	.	.	.
Cc1c(NC(=S)N/N=C/c2ccc([N+](=O)[O-])cc2O)c(=O)n(-c2ccccc2)n1C	-21.5%	-9.0%	-25.2%	?	-1.9%	3.2%
Cc1ccccc1OCCCCCn1ccnc1	16.4µM*	-15.2%	-21.6%	20.6µM*	11.2µM*	-5.6%
Cc1ccc(OCCC(=O)N(CCC(C)C)c2c(N)n(Cc3ccccc3)c(=O)[nH]c2=O)cc1	20.6µM*	.	0.8%	-9.5%	.	.
Cc1ccc(C(=O)CCC(=O)OCC(=O)c2ccc(Cl)c(Cl)c2)cc1	.	-35.5%	.	.	.	.
CCOC(=O)Cc1ccc(NC(=O)Nc2nnc(N3CCCCC3C)s2)cc1 (configuration not stated)	11.6µM*	5.6%	.	11.6µM*	.	.
Cc1cc(C)cc(NC(=O)C2CCN(c3ncnc4c3sc3ncccc34)CC2)c1	.	-5.0%	.	.	.	.
COc1ccc(CCC(=O)NCCS(=O)(=O)N2CCN(c3ccccc3OC)CC2)cc1	18.4µM*	3.2%	?	20.6µM*	41.6%	?
CC(=O)N1CCC(N[C@H]2C[C@@H](Cc3cc(CN4CCOCC4)on3)C2(C)C)CC1	.	9.5%[176 µM]	.	.	.	.
CC(=O)N1CCC(NC2(Cc3cc(COc4ccccc4)on3)COC2)CC1	.	1.3%[176 µM]	.	.	.	.
CCc1ccc(Cl)c(CC)c1NC(=O)C1CC2CCC(C1)C21SCCS1 (configuration not stated)	.	2.4%	.	.	.	.
CCCCC1NC(=S)N(C2CCCCC2)C1=O (configuration not stated)	?	-20.7%	19.9%	?	12.6µM*	?
Cc1ccnc2c1ccc1ccccc12	9.1%	0.0%	20.6%	-3.7%	-17.9%	5.2%
COc1cccc(C(=O)Nc2ccccc2N2CCN(C(=O)c3ccccc3)CC2)c1	20.6µM*	3.6%	23.1µM*	?	.	.
COc1ccc(C2(C(=O)N3CCC([C@H]4[C@@H](OC)C(=O)N4C(C)C)CC3)CC2)cc1	.	65.1%	.	.	.	.
Cc1cccnc1NC(=O)c1c(O)c2ccccc2n(C)c1=O	23.1µM*	1.2%	27.0%	?	2.8%[0.365 µM]	.
C[C@@H]1COC(=O)[C@H](CC(=O)OC(C)(C)C)C/C=C\C[C@@H](CC(=O)N[C@H](CO)Cc2ccccc2)C(=O)N1	-2.5%	8.1%	3.0%	-1.5%	.	.
OC(c1ccc(-c2ccccc2)cc1)c1ncc(-c2ccc(F)cc2)[nH]1 (configuration not stated)	?	-2.3%	.	29.1µM*	.	.
CCN(CC(=O)N(C)C)C(=O)CCc1ncc(-c2ccccc2Cl)o1	.	6.7%	.	.	.	.
SMILES	TDP1 cell noCPT	ALOX12 inh	ELG1 repair inh	DT40 TDP1 CPT	RORg inh	VP16 counter
Cc1ccc(C)c(-c2cc(C(=O)Nc3nccs3)c3ccccc3n2)c1	?	-22.4%	?	?	12.6µM*	?
CCCC(C)c1nnc(NC(=O)CCS(=O)(=O)Cc2ccccc2)s1 (configuration not stated)	?	?	-3.7%	?	20.5%	3.1%
COc1ccc(C=C2Cc3ccccc3C2=O)cc1	?	6.0%	.	-11.2%	.	.
COc1ccc2nc3sc(C(=O)NCCN4CCc5ccccc5C4)cc3cc2c1	16.4µM*	-29.9%	27.2%	20.6µM*	10.9%[10 µM]	-5.6%
CCN(CC)c1ccc(/C=C2\SC(=O)N(C(C)C)C2=O)o1	2.06µM*	.	?	0.92µM*	3.55µM*	4.47µM*
Cn1c(=O)c2cc(NC(=O)NCCc3ccccc3)ccc2n1Cc1cccc(C(F)(F)F)c1	23.1µM*	-12.6%	.	?	.	.
CC1CCN(S(=O)(=O)c2ccc3nc(NCc4ccccc4)ccc3c2)CC1	10.3µM*	?	.	10.3µM*	.	.
OCCC1CN(Cc2ccccc2OC2CCCC2)CCN1Cc1ccsc1 (configuration not stated)	14.6µM*	-0.3%	2.9%	?	14.9%	-12.9%
O=S(=O)(c1cccc2ccccc12)N1CCC2CC1c1cc(-c3ccc4c(c3)OCO4)ccc12 (configuration not stated)	?	4.9%	.	?	.	.
COc1ccc(OC)c(NC(=O)CC2SC(=Nc3ccccc3)N(CCc3ccccn3)C2=O)c1 (configuration not stated)	?	20.3%	?	23.1µM*	31.8%	-0.6%
Cc1cc(C(=O)N2CCCC(C)(C(=O)NS(=O)(=O)C3CC3)C2)nn1C(C)(C)C (configuration not stated)	2.91µM*	-21.0%	.	?	.	.
CCOC(=O)c1cc2c(=O)n3ccccc3nc2n(Cc2ccco2)c1=NC(=O)c1cccc(OC)c1	?	-12.0%	?	?	?	-6.2%
COc1ccc(S(=O)(=O)Nc2ccc(C)cc2)cc1OC	-13.3%	-11.6%	-4.1%	-6.6%	3.4%	-0.8%
N#CCCCN1C(=O)C(=C(C#N)C#N)c2ccccc21	?	?	-0.1%	16.4µM*	?	?
Cc1cccc(CN2CCN(C3CN(Cc4cn(Cc5ccc(Cl)cc5)nn4)S(=O)(=O)C3)CC2)c1 (configuration not stated)	20.6µM*	?	.	18.4µM*	.	.
CCCN(C(=O)Cn1ncc2c(=O)oc3ccccc3c21)c1cccc(C)c1	20.6µM*	-5.2%	.	23.1µM*!	-20.0%	-1.2%
Cc1cccc(N2CCN(S(=O)(=O)c3cc(C(=O)Nc4ccc(Oc5ccccc5)cc4)ccc3F)CC2C)c1 (configuration not stated)	2.91µM*	?	.	2.06µM*	.	.
C=CCn1c(SCC(=O)/C(C#N)=C(\C)N)nc2sc(CC)cc2c1=O	20.6µM*	?	?	20.6µM*	35.4%	-3.7%
O=C(NNc1nc(-c2ccc(F)cc2)cs1)c1ccccc1	4.11µM*	-15.2%	?	2.59µM*	5.01µM*	?
CC1(C)CC2CC(C)(CN2S(=O)(=O)c2ccc(C(=O)Nc3ccc(Cl)c(S(=O)(=O)N4CCOCC4)c3)cc2)C1 (configuration not stated)	3.66µM*	21.0%	0.6%	3.26µM*	?	12.6µM*
N#Cc1nc(COc2ccc(-c3ccccc3)cc2)oc1NCCN1CCOCC1	.	4.5%	.	.	.	.
